Assay results as given in PubChem BioAssay (NCATS).
Records with an inconclusive call do not appear. Unless noted, the call rests on the fitted dose curve; in most records, active means well fitted curve in either direction with a large enough effect (not every such curve was filed as active); inconclusive means small, poorly fitted or top-dose-only effect, or another doubt; inactive means flat fitted curve, though single readings scatter.

Tests used:
[1] = AP1 Signaling Pathway (AID 357); conditions: ME-180 AP-1-bla reporter, EGF-induced, beta-lactamase ratio, 5 h; at 17.2 µM (top of the series) unless noted;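 further: ME-180 reporter cells stimulated with EGF at its EC50 level; on the % scale 0 is the no-effect control and ±100 the full control effect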
Summary of the method: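 AP-1-bla ME-180 cells, Opti-MEM + 0.5% dialyzed FBS, plated overnight 37 °C. Cpd titration + EC50 EGF, 5 h 37 °C. CCF4 2.5 h RT; ex 405, em 460/530 ratio → %activity, AC50.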

[2] = NFAT Signaling Pathway (AID 444); conditions: Jurkat NFAT-bla M1, carbachol, beta-lactamase ratio, 5 h; at 17.2 µM (top of the series) unless noted;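 further: carbachol stimulus at about its EC50 of 1 µM final; on the % scale 0 is the no-effect control and ±100 the full control effect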
Summary of the method: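 Read-out: CCF4 FRET ratio (460 nm/530 nm) after 1 h RT dye loading, used for %activity and AC50 from titration series. Cells: Jurkat NFAT-β-lactamase/M1 line, treated with compound plus 1 uM carbachol for 5 h, 37 °C.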

[3] = Stat Signaling Pathway (AID 446); conditions: ME-180 (cervical carcinoma) SIE beta-lactamase reporter, IL-6 stimulated, 5 h; at 17.2 µM (top of the series) unless noted;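 further: ME-180 cervical cancer cells given 40 pM IL-6 alongside compound; SIE-controlled beta-lactamase reporter measured as 460/530 nm FRET emission ratio; on the % scale 0 is the no-effect control and ±100 the full control effect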
Summary of the method: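 Emission at 460 and 530 nm (excitation 405 nm) reports SIE-controlled beta-lactamase in ME-180 cells. Cells received compound with 40 pM IL-6 for 5 hrs at 37 C; data scaled between 300 pM IL-6 and 125 nM JAK-inhibitor controls.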

[4] = target: Glucocorticoid receptor (Homo sapiens) (UniProt P04150); assay: GR-GFP Redistribution (AID 450;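 active means compounds whose dose series gives a full or clear partial fitted curve of increased nuclear translocation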; further: potency means the concentration at half of the fitted maximal effect)
Glucocorticoid receptor (Homo sapiens), sequence (P04150 whole entry, looked up): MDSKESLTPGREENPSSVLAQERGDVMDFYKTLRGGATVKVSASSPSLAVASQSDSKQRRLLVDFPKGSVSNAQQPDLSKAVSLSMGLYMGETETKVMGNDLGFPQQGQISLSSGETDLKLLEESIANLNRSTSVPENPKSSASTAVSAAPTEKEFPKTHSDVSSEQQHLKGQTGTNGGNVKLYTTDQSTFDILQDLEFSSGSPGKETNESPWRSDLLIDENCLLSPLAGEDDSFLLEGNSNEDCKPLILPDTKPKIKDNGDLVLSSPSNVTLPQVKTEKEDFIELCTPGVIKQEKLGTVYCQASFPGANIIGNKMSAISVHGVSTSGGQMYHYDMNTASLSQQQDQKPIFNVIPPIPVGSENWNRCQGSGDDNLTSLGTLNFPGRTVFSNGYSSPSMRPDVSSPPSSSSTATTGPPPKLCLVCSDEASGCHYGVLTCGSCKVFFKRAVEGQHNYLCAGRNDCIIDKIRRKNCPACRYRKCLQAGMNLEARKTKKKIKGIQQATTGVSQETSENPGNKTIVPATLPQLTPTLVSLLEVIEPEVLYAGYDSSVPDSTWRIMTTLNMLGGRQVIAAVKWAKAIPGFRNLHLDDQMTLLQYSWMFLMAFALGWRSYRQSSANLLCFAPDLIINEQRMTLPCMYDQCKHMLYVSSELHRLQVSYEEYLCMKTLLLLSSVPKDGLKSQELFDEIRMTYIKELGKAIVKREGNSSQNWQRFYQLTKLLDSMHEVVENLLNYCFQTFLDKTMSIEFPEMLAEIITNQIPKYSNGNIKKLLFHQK

COc1ccc(OC)c(C2C(C(=O)c3sc(C)nc3C)=C(O)C(=O)N2CCN2CCOCC2)c1 (configuration not stated)
inactive: activity change, negative = inhibition [1] 4.44% | activity change, negative = inhibition [2] 16.6% | activity, negative = inhibition [3] -1.07% | Potency [4] > 20.6 µM

CC1(C)CC(=O)C2=C(C1)N(Cc1ccco1)C(=O)C2(NC(=O)c1cccnc1)C(F)(F)F (configuration not stated)
inactive: activity change, negative = inhibition [1] -3.2% | activity change, negative = inhibition [2] -3.77% | activity, negative = inhibition [3] -9.45% | Potency [4] > 20.6 µM

CN=c1sc2ccccc2n1CC(O)COCc1ccco1 (configuration not stated)
inactive: activity change, negative = inhibition [1] -8.62% | activity change, negative = inhibition [2] 1.06% | activity, negative = inhibition [3] -2.56% | Potency [4] > 20.6 µM

N#Cc1c2c(c(-c3ccco3)[nH]c1=O)CCCC2
inactive: activity change, negative = inhibition [1] -0.634% | activity change, negative = inhibition [2] 10.5% | activity, negative = inhibition [3] -2.06% | Potency [4] > 20.6 µM

CCOC(=O)c1n[nH]c2ccccc12
inactive: activity change, negative = inhibition [1] 7.22% | activity change, negative = inhibition [2] 0.11% | activity, negative = inhibition [3] -6.98% | Potency [4] > 20.6 µM

CCOC(=O)C1/C(=N\O)CC(C)(O)C(C(=O)OCC)C1c1ccc(N(C)C)cc1 (configuration not stated)
inactive: activity change, negative = inhibition [1] 6.52% | activity change, negative = inhibition [2] 2.58% | activity, negative = inhibition [3] -4.68% | Potency [4] > 20.6 µM

CCOC(=O)C1Cc2c([nH]c3ccccc23)C(C)N1 (configuration not stated)
inactive: activity change, negative = inhibition [1] -10.7% | activity change, negative = inhibition [2] 2.1% | activity, negative = inhibition [3] -9.52% | Potency [4] > 20.6 µM

CCC(CC)n1[nH]c(=O)cc1N
inactive: activity change, negative = inhibition [1] -9.54% | activity change, negative = inhibition [2] 14.2% | activity, negative = inhibition [3] 2.51% | Potency [4] > 20.6 µM

CCOC(=O)CC(=O)CSc1nc(N)c(C#N)c(-c2ccc(F)cc2)c1C#N
inactive: activity change, negative = inhibition [1] -26.2% | activity change, negative = inhibition [2] 7.66% | activity, negative = inhibition [3] -17.8% | Potency [4] > 20.6 µM

CCCC(CCC(=O)Nc1ccc(C(=O)OC)cc1)C(=O)O (configuration not stated)
inactive: activity change, negative = inhibition [1] -9.55% | activity change, negative = inhibition [2] -16.6% | activity, negative = inhibition [3] 11.7% | Potency [4] > 20.6 µM

Cc1cc(C(F)(F)F)nn1CC(=O)NCC1CCCO1 (configuration not stated)
inactive: activity change, negative = inhibition [1] 3.74% | activity change, negative = inhibition [2] -11% | activity, negative = inhibition [3] 3.03% | Potency [4] > 20.6 µM

CC1(C)Cc2c(sc3c2C(=O)N(c2ccccc2)C2=NCCCN23)CO1
inactive: activity change, negative = inhibition [1] 9.3% | activity change, negative = inhibition [2] -14.6% | activity, negative = inhibition [3] 5.74% | Potency [4] > 20.6 µM

CC1(C)CC(=O)C2=C(C1)N(CC1CCCO1)C(=O)C2(O)C(F)(F)F (configuration not stated)
inactive: activity change, negative = inhibition [1] 4.53% | activity change, negative = inhibition [2] 0.206% | activity, negative = inhibition [3] 5.45% | Potency [4] > 20.6 µM

CCOC(=O)c1[nH]c2ccc(OC)cc2c1C
inactive: activity change, negative = inhibition [1] -0.35% | activity change, negative = inhibition [2] -6.84% | activity, negative = inhibition [3] 6% | Potency [4] > 20.6 µM

CCOC(=O)CSC1=C(C#N)C(c2ccc(C)cc2)C(C(=O)OC)C(=O)N1 (configuration not stated)
inactive: activity change, negative = inhibition [1] 8.51% | activity change, negative = inhibition [2] 6.97% | activity, negative = inhibition [3] -7.08% | Potency [4] > 20.6 µM

CC(C)c1cc(NCCN2CCOCC2)n2c(nc3ccccc32)c1C#N
inactive: activity change, negative = inhibition [1] -4.92% | activity change, negative = inhibition [2] 6.15% | activity, negative = inhibition [3] 9.84% | Potency [4] > 20.6 µM

CC(=O)C(=[N+]=[N-])C(=O)NCc1ccccc1
inactive: activity change, negative = inhibition [1] 7.12% | activity change, negative = inhibition [2] -14.9% | activity, negative = inhibition [3] 1.88% | Potency [4] > 20.6 µM

COc1ccc(Oc2nc3c(c(=O)n(C)c(=O)n3C)n2Cc2cccc(OC)c2)cc1
inactive: activity change, negative = inhibition [1] -6% | activity change, negative = inhibition [2] -3.53% | activity, negative = inhibition [3] -2.94% | Potency [4] > 20.6 µM
